In PubChem BioAssay AID651725 (National Center for Advancing Translational Sciences (NCATS), 2012):
In all, about 360,000 compounds went through this assay and about 2,000 (0.56%) were called active. Another 2% or so got no clear call; they are omitted. No stated cut-off is given here; in the data, active means activity change below about -65%; inconclusive means mostly about -30% to -63%; inactive means weaker than that. Only a selection was taken, and actives are over-represented in it overall.

target: Homeobox protein SIX1 (Homo sapiens) + Protein phosphatase EYA2 (Homo sapiens) (UniProt Q15475+O00167); assay: qHTS Assay for Inhibitors of the Six1/Eya2 Interaction; conditions: AlphaScreen GST-Six1/His-Eya2 binding, biochemical; active compounds read low
Sequence (O00167 whole entry, looked up): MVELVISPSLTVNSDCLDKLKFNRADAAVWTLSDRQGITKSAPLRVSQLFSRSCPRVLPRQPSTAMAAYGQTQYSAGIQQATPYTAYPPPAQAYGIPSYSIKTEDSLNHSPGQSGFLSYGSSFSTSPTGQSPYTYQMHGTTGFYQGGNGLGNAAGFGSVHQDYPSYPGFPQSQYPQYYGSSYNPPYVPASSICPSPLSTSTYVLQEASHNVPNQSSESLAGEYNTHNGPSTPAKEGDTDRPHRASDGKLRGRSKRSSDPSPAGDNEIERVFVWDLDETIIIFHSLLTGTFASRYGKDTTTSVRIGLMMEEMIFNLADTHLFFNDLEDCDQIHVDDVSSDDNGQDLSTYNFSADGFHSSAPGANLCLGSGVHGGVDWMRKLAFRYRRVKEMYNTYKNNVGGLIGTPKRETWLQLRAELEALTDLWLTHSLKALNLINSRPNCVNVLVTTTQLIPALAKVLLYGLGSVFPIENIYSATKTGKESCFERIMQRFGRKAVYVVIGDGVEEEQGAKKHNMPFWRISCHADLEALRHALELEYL
Sequence (Q15475 whole entry, looked up): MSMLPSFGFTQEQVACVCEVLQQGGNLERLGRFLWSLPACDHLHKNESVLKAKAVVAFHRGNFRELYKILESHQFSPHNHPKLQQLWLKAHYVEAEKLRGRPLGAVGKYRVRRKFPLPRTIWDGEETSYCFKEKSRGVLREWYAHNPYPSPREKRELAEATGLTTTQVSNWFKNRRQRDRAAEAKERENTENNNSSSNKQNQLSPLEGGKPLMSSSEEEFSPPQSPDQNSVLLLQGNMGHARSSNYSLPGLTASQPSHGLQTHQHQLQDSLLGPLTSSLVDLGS
Method in brief: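 Six1/Eya2 binding was read as AlphaScreen signal after compounds were pinned into GST-Six1 plus His-tagged Eya2 (5X stock 250/500 nM) in pH 8.0 Tris/NaCl/TCEP buffer, beads added, then incubated 1 h, 37 C, dark.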
On the % scale 0 is the no-effect control and ±100 the full control effect.

Activity change, active:
O=C(CSc1cccc2cccnc12)N/N=C/c1cccnc1 -80.7%
Oc1c(CN2CCN(c3ccc(F)cc3)CC2)cc(Cl)c2cccnc12 -81.4%
Cc1cc(OC(=O)c2ccc(Cl)cc2)cc(=O)n1C -92.4%
CCN(CC)c1ccc(/C=N/NC(=O)c2cnccn2)c(O)c1 -91.7%
COc1ccc2c(c1)c(=Cc1ccc(N(C)C)cc1)c1cc(-c3ccccc3)[n+](C)n12 -69.4%
Cn1c(CNc2nc(-c3ccccc3)cs2)nnc1SCC(=O)c1ccccc1 -73.7%
Oc1ccc(Br)cc1/C=N/Nc1ccccn1 -77.2%
COc1ccc(CCn2c(=N)c(C(=O)NCc3ccco3)cc3c(=O)n4cccc(C)c4nc32)cc1 -68.6%
O=C(CN1C(=O)C2C3C=CC(C3)C2C1=O)Nc1nc(-c2ccccn2)cs1 (configuration not stated) -80.4%
Cc1cc(NC(=O)c2cccc(N3C(=O)CCC3=O)c2)no1 -70.6%
CCCCC(=O)NC(c1ccc(OC)c(OC)c1)c1ccc2cccnc2c1O (configuration not stated) -90.3%
Cc1cc([N+](=O)[O-])c(NC2CCCCC2)c([N+](=O)[O-])c1 -69.3%
COc1ccc(CC(=O)N/N=C(\C)c2ccccn2)cc1 -85.5%
O=[N+]([O-])c1ccc2nc(-c3ccccn3)[nH]c2c1 -72.6%
C/C(=N\NC(=O)Cc1ccc(Cl)cc1)c1ccccn1 -85.5%
CN(C)N=Nc1ccc2nc[nH]c2c1 -72.7%
Cc1ccc(S(=O)(=O)n2oc(=O)c(C3CCCCC3)c2N)cc1 -78.3%
O=C(N/N=C/c1cc([N+](=O)[O-])ccc1O)/C(=C\c1cccs1)NC(=O)c1ccccc1 -90.3%

Activity change, inactive:
Cc1cccc(C)c1NC(=O)CN1CCN(c2ccc(F)cc2)CC1 -0.798%
Cc1ccc2cc(C#N)c(NCCNC(=S)NCCCN3CCOCC3)nc2c1 -1.85%
Nc1c(C(=O)c2cccs2)sc2nsc(SCCN3CCCCC3)c12 19.7%
CCn1c(/C=N/NC(=O)c2ccc(OC)cc2)nc2ccccc21 -12.5%
COc1cc(/C=C/CO)cc(OC)c1O[C@@H]1O[C@H](CO)[C@@H](O)[C@H](O)[C@H]1O 5%
Cc1cccc(NS(=O)(=O)c2ccc(C)c(C(=O)NCc3cccnc3)c2)c1 -0.175%
CCC(c1nc2ccccc2[nH]1)n1c(=O)c(-c2cccs2)nc2ccccc21 (configuration not stated) 9.68%
O=S1(=O)CC(N2CCN(Cc3ccccc3F)CC2)CN1Cc1cn(Cc2cccc(C(F)(F)F)c2)nn1 (configuration not stated) 1.67%
CCCCCCCCN1C(=O)[C@H](CC(=O)NCC23CC4CC(CC(C4)C2)C3)C[C@@]2(C(=O)OC)CCCCC=C12 -0.139%
Cn1c(SCC(=O)c2ccc(F)cc2)nnc1-c1ccccn1 3.69%
O=C(NC1CCCCC1)C(c1cc2ccccc2o1)n1c(=O)c(-c2ccco2)nc2ccccc21 (configuration not stated) 6.65%
CCOC(=O)[C@]12CCCC=C1N(CCC1=CCCCC1)C(=O)[C@H](CC(=O)N1CCN(C(=O)c3ccco3)CC1)C2 -5.37%
COC(=O)C[C@H]1C=C[C@@H](NS(=O)(=O)c2ccc(C)cc2)[C@@H](CO)O1 -7.03%
CCNC(=S)N1CCN(c2ncccn2)CC1 1.47%
CCCCNC(=O)C[C@@H]1C[C@@]2(C(=O)OC)CC(C)(C)CC=C2N(Cc2ccco2)C1=O -8.69%
Cc1cc(NC(=O)c2ccccc2C)no1 9.99%
C/C(=N\Nc1cccc(C(=O)O)c1)c1ccc2c(c1)Nc1ccccc1S2 -18.9%
C=CCC[C@H](CCCCC)OC(=O)/C=C/[C@H](O)[C@@H](O)C[C@@H](O)CC=C 9.69%
O=C(CN1CCN(Cc2ccccc2)CC1)NC(c1ccccc1)c1ccccc1 -3.09%
CCOC(=O)N1CCN(C(=O)C2CCN(c3ncnc4c3sc3cccc(F)c34)CC2)CC1 -5.48%
O=C1NC[C@H](CCCCN2C[C@H](Cc3ccc(O)cc3)N(CC3CCCCC3)C(=O)C2=O)N(CCc2ccccc2)C1=O 3.83%
Cc1cc(=O)oc2cc(OCC(=O)N3CCN(c4ccc(F)cc4)CC3)c(Cl)cc12 3.08%
COc1ccc(COC[C@H](CC(C)C)N2CCN(C(=O)c3cccc(C(F)(F)F)c3)CCC2=O)cc1 9.97%
N#Cc1ccc(C(C(=O)NCc2ccccc2)n2c(=O)c(-c3ccco3)nc3ccccc32)cc1 (configuration not stated) 2.42%
CCc1ccc(-c2cc(C)no2)cc1S(=O)(=O)NCCc1ccc(S(N)(=O)=O)cc1 -4.17%
C=C1C(=O)OC2C1CCC(C)=CCCC1(C)OC21 (configuration not stated) 10.7%
CCOC(=O)[C@]12CCCC=C1N(CCC1=CCCCC1)C(=O)[C@H](CC(=O)NCCCOC)C2 -3.1%
COc1ccccc1C(=O)NCCC(=O)N(C)Cc1cccnc1 6.46%
COc1ccc(C(=O)Nc2c(N)nc(SCC(=O)Nc3ccc(C(C)=O)cc3)[nH]c2=O)cc1 -14.2%
CCC(C(=O)NC(C)(C)C)n1c(-c2ccccc2)nc2ccccc21 (configuration not stated) 2.19%
CCOC(=O)C1C(C)C(C(C)(C)C)N(S(=O)(=O)c2ccc(C)cc2)C1c1ccccc1 (configuration not stated) 6.65%
CCCCCCCCN1C(=O)[C@H](CC(=O)NCc2cccc3ccccc23)C[C@@]2(C(=O)OC)CCCCC=C12 0.0747%
Cc1ccc(C(=O)Nc2c(-c3ccccc3)[nH][nH]c2=O)cc1 3.7%
CC(C)CN1C(=O)CN(S(C)(=O)=O)CC1(C)C(=O)NCc1ccccc1 (configuration not stated) 5.67%
O=C(NC1CCCC1)C1c2ccccc2OCC(=O)N1CC(F)(F)F (configuration not stated) -3%
Cc1ccc(Nc2ncnc3c2cnn3C)c(C)c1 8.85%
c1ccc(-c2nccc(-c3ccc(-n4cnc5ccccc54)cc3)n2)nc1 -10.5%
O=C(O)C1C2CC2CN1C(=O)c1ccc(Cl)cc1Cl (configuration not stated) 2.75%
CCOC(=O)[C@]12CCCC=C1N(CCC1=CCCCC1)C(=O)[C@H](CC(=O)N1CCCCC1)C2 -1.85%
CCCCNS(=O)(=O)c1ccc2nc(SCC(=O)Nc3cc(C)cc(C)c3)[nH]c2c1 -4.15%
O=C(CN1C(=O)c2cccc3cccc(c23)C1=O)N1CCCCC1 2.22%
CC1(C(=O)NCc2ccccc2)CN(S(C)(=O)=O)CC(=O)N1CC(F)(F)F (configuration not stated) 2.8%
CCOC(=O)N1CCN(C(=O)C[C@@H]2C[C@@]3(C(=O)OC)CC(C)(C)CC=C3N(Cc3ccco3)C2=O)CC1 -1.81%
Cc1ccc(S(=O)(=O)N2CC3C(=O)C[C@@H](c4ccccc4Cl)N(S(=O)(=O)c4ccc(C)cc4)C3CC2c2ccccc2)cc1 (some centres not stated) -4.43%
COC(=O)C1=C(C)NC(=O)/C1=C/c1ccc(CNS(=O)(=O)c2ccc(C)cc2)o1 -8.38%
Cc1nc(CN(C)C(=O)CC2C(=O)NCCN2Cc2ccc(F)cc2)cs1 (configuration not stated) 6.54%
S=C(Nc1cccnc1)Nc1ccccn1 6.86%
Cc1cc(C)c(S(=O)(=O)NN=C2c3ccccc3[C@H]3Cc4csc[n+]4[C@@H]23)c(C)c1 -12.5%
O=C(C[C@H]1CC[C@H]2[C@@H](COC[C@H](O)CN2C(=O)c2ccccn2)O1)N1CCN(c2ccccc2)CC1 -7.33%
O=C(COC(=O)COc1cc(Cl)c(Cl)cc1Cl)NC1CC1 3.24%
O=C(C(NS(=O)(=O)c1cccc2nsnc12)c1ccccc1)N1CCN(c2ccccc2)CC1 (configuration not stated) -0.046%
CCOc1ccc(CCN2C(=O)C(=O)N([C@@H](CC(C)C)CN3CCC[C@H]3CN3C(=O)C(=O)NC[C@@H]3Cc3ccccc3)C[C@@H]2CC(C)C)cc1 -1.05%
CO[C@@H]1CN(C)C(=O)c2cc(NC(=O)Nc3cc(F)ccc3F)ccc2OC[C@H](C)N(C(=O)c2ccccn2)C[C@@H]1C -5.82%
COc1ccc2c(c1)CCCO[C@]21O[C@H](CCO)C[C@H](O)[C@H]1O 6.3%
O=C(COc1cc(Cl)c(Cl)cc1Cl)NCCc1ccccn1 -7.95%
Cc1cc(=O)[nH]c(N/N=C/c2c(C)nn(-c3ccccc3Cl)c2Cl)n1 1.43%
Cc1ccc(-n2c(SCC(=O)NCCC3=CCCCC3)nc3n[nH]c(C)c3c2=N)cc1Cl -17.6%
COc1ccc(/C=N/NC(=O)C2CC2)c(OC)c1OC 3.31%
COC(=O)[C@@]1(Sc2ccc(C)cc2)CC(=O)N(c2cccc(SC)c2)[C@@H]1c1ccccc1 -16.4%
COc1cc(C=C(OC(C)=O)c2ccc3c(c2)OCO3)cc(OC)c1OC -21%
COc1ccc(C(C)(C)C)cc1NC(=O)CN(C)C1=NS(=O)(=O)c2ccccc21 4.86%
CC(=O)Nc1ccc(NC(=O)C(NS(=O)(=O)c2ccc3c(c2)OCCO3)C(C)C)cc1 (configuration not stated) 0.533%
CC(C)NC(=O)C(=O)NCCCOC(C)C 7.72%
COC(=O)[C@@]12C[C@@H](CC(=O)N3CCCCC3)C(=O)N(Cc3ccc4c(c3)OCO4)C1=CCC(C)(C)C2 -15.9%
Cc1ccc2cccc([N+](=O)[O-])c2n1 -20.1%
CN1CCN(C(=O)c2ccc(NC(=O)c3ccc(Br)o3)cc2)CC1 1.67%
COc1ccc(C(C(=O)NCc2ccccc2)n2c(=O)c(-c3ccccc3)nc3ccccc32)cc1 (configuration not stated) 0.529%
Cc1c(Cl)c([N+](=O)[O-])nn1CCCC(=O)NC(C)c1ccccc1 (configuration not stated) 7.3%
COc1ccc(/C=N/Nc2nc(-c3ccc(C)cc3)c(C#N)c(=O)[nH]2)cc1 1.97%
